Measurements published in the supplement of paper PMC10849652.
Of roughly 7,900 targets only a part is listed; those with a hit were picked by preference. About 0.6% of all pairs of compound and target were hits. Values without a mark were called inactive.

Tests used:
Assay in all cases: log2 fold change, soluble protein after heating vs DMSO (PISA); higher = thermal stabilisation; K562 cells, 10 uM, 30 min; active = over 0.2 and 3.5 SD of the protein, either way, in both replicates (recomputed)
[1] = compound: C1=CC=C(C=C1)[C@H](COC2=CC3=C(C=C2)NC(=O)N3)NC(=O)C4=CC=CN(C4=O)CC5=CC(=C(C=C5)F)F
Method in brief: (§1)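 K562 cells at 2×10^6 cells/mL were treated for 30 min with 10 μM compound, and aliquots were heated for 3 min over 48°C-58°C before pooling. Extraction used PBS with 0.5% NP-40 at 4°C, and soluble protein was the supernatant after 21,000xg for 90 min, measured by TMTpro 16plex LC-MS/MS with channel sums equalised. Thermal stability values, relative to control samples and from duplicates, are log2 fold changes.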

[2] = compound: CC1=C(SC2=C1C(=N[C@H](C3=NN=C(N32)C)CC(=O)N)C4=CC=C(C=C4)Cl)C
Method in brief: as §1

[3] = compound: CC1=C2C(=CC=C1)N=C(N(C2=O)C3=CC=CC=C3C)CN4C=NC5=C(N=CN=C54)N
Method in brief: as §1

[4] = compound: Cc1sc2c(c1C)C(c1ccc(Cl)cc1)=N[C@@H](CC(=O)OC(C)(C)C)c1nnc(C)n1-2
Method in brief: as §1

[5] = compound: c1ccc([C@@H]2C[C@H]2NC2CCNCC2)cc1
Method in brief: as §1

Chain of UniProt Q8TBZ6 (Q8TBZ6 whole entry, looked up): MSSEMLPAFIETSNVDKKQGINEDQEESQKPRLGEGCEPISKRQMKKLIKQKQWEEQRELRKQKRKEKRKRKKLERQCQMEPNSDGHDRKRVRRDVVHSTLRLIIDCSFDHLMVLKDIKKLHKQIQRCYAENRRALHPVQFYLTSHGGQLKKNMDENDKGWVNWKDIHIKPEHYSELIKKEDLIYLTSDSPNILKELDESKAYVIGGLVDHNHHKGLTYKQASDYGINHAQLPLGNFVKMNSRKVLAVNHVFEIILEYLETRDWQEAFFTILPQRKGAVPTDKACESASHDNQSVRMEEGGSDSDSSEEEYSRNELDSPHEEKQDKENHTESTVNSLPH
Chain of UniProt O95155 (O95155 whole entry, looked up): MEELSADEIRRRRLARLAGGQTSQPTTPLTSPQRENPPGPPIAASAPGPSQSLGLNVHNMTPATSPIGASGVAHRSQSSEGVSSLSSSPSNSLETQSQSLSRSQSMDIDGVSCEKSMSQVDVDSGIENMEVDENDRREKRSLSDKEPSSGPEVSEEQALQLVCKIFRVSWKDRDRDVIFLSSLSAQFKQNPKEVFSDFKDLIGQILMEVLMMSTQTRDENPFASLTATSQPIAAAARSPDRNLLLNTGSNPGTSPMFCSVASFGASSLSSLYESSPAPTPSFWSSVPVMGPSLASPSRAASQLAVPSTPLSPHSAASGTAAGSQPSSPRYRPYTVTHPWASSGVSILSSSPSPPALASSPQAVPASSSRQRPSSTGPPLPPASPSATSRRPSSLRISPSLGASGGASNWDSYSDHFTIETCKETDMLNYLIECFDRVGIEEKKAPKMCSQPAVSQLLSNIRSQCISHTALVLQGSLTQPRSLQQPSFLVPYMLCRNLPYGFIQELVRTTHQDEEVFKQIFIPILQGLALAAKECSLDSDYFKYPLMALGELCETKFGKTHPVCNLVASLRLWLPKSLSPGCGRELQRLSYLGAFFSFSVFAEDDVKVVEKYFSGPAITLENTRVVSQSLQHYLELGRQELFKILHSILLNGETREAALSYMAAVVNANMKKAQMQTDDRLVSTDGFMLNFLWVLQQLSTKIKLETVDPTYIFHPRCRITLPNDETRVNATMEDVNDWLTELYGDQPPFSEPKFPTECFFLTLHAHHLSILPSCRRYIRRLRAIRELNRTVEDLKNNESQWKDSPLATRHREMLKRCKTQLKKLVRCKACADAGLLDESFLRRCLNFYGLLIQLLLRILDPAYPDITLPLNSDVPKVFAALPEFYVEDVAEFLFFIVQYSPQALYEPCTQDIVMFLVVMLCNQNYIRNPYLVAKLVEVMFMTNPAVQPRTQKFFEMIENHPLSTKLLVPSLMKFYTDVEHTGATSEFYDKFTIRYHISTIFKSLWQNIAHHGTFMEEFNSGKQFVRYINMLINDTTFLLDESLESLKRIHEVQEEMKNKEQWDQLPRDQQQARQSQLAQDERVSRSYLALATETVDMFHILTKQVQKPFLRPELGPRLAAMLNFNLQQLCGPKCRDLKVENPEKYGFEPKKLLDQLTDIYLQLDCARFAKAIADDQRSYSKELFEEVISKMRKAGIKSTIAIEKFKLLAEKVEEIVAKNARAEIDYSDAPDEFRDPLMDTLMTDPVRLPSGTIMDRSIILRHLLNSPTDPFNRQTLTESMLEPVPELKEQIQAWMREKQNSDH
Chain of UniProt P02585 (P02585 whole entry, looked up): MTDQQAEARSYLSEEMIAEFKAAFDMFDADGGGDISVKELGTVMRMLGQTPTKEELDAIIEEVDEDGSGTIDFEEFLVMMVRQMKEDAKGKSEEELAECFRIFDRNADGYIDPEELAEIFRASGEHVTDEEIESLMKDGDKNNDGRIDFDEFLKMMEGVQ
Chain of UniProt O00220 (O00220 whole entry, looked up): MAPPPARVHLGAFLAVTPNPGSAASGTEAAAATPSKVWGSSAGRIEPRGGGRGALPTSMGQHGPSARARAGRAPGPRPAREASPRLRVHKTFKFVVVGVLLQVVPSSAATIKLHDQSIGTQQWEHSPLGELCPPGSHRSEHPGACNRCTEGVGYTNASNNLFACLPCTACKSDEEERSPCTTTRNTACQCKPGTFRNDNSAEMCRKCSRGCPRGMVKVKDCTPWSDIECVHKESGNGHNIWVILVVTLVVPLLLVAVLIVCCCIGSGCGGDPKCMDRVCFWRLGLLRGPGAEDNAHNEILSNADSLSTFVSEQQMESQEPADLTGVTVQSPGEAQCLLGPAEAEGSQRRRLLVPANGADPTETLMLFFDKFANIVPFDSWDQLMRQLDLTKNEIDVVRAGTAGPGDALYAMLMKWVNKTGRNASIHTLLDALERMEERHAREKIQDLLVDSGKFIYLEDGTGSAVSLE
Chain of UniProt P68366 (P68366 whole entry, looked up): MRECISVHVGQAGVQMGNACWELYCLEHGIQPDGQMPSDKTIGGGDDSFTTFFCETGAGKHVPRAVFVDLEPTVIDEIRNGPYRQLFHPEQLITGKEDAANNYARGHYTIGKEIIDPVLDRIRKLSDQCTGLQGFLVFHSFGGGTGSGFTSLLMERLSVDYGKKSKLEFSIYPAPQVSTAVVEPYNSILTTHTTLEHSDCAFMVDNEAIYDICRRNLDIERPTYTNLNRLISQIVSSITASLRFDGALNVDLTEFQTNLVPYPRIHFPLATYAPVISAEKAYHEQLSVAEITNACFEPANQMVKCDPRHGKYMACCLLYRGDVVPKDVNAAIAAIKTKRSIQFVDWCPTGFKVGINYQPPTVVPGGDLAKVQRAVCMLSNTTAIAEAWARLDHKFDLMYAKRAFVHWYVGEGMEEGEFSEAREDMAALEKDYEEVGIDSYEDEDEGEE
Chain of UniProt Q9H269 (Q9H269 whole entry, looked up): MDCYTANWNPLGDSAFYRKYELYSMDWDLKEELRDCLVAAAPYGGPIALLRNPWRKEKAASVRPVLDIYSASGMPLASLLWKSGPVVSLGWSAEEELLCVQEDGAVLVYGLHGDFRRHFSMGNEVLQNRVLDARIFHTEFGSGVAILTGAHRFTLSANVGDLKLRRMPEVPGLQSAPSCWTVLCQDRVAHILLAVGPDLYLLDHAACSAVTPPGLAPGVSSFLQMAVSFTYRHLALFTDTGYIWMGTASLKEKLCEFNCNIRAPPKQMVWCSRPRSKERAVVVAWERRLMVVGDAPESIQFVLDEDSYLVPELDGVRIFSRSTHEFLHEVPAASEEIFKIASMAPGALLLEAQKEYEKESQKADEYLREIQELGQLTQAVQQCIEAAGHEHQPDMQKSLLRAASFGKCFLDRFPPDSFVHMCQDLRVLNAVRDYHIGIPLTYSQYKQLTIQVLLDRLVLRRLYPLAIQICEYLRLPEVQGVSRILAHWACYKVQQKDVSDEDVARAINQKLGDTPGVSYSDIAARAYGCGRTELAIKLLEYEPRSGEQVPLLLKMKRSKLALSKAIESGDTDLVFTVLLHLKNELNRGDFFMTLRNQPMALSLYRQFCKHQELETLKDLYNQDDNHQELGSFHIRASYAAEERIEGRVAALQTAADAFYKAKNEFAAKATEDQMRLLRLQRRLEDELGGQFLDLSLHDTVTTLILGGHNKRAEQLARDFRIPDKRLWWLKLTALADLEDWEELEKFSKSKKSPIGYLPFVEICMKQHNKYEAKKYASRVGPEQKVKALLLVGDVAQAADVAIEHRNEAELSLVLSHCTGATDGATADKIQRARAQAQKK
Chain of UniProt Q13263 (Q13263 whole entry, looked up): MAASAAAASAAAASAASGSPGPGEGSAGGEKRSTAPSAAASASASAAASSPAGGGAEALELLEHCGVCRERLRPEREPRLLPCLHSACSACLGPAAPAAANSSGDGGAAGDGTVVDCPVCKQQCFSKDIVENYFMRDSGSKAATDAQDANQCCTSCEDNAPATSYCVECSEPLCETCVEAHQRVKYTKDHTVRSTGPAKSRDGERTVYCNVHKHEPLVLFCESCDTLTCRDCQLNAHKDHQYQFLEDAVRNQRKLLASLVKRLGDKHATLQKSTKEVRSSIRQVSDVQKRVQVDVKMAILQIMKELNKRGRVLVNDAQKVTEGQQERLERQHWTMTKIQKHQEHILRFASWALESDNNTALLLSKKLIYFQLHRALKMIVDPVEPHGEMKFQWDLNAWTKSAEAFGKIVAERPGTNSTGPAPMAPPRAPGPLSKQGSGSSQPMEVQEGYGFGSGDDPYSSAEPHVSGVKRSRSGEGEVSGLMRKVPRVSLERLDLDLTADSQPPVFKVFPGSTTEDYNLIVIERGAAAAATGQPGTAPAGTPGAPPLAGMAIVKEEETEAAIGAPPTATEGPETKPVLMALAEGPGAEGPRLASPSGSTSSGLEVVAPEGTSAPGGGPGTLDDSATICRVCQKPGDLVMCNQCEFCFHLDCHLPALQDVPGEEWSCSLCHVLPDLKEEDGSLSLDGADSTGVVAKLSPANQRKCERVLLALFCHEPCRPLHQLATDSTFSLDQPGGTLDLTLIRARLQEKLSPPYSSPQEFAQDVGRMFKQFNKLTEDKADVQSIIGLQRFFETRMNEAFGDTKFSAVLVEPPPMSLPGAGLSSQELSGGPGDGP
Chain of UniProt Q9NP79 (Q9NP79 whole entry, looked up): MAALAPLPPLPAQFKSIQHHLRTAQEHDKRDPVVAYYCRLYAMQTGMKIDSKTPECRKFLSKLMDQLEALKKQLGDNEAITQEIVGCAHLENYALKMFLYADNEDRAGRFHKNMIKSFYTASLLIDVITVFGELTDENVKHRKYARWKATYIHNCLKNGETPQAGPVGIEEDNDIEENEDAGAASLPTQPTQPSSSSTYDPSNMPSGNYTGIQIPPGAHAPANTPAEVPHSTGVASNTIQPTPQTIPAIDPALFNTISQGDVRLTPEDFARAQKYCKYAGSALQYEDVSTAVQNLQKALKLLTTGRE
Chain of UniProt O00258 (O00258 whole entry, looked up): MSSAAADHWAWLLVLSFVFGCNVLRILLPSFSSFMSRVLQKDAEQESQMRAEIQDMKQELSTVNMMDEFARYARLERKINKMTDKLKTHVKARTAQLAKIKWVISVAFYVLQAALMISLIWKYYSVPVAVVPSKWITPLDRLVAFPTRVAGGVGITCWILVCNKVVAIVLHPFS

Row | Target | log2 fold change [1] | log2 fold change [2] | log2 fold change [3] | log2 fold change [4] | log2 fold change [5]
1 | TNNC2 (UniProt P02585) | 0.043 | 0.004 | 0.06 | -0.624 | 0.031
2 | TXNIP (UniProt Q9H3M7) | -0.011 | 0.148 | -0.012 | -0.039 | -0.099
3 | TRIM28 (UniProt Q13263) | -0.029 | 0.029 | 0.017 | -0.012 | 0.009
4 | TNFRSF10A (UniProt O00220) | 0.033 | 0.006 | -0.058 | 0.024 | 0.01
5 | USP9X (UniProt Q93008) | -0.049 | 0.028 | 0.057 | 0.012 | -0.007
6 | VWA3B isoform 6 (UniProt Q502W6) | -0.161 | 0.069 | 0.162 | 0.129 | 0.064
7 | TSPAN13 (UniProt O95857) | -0.195 | 0.023 | 0.639 (active) | 0.076 | 0.018
8 | TRMT10A (UniProt Q8TBZ6) | -0.038 | 0.028 | 0.006 | -0.033 | -0.055
9 | UBE4B isoform 4 (UniProt O95155) | -0.019 | 0.03 | 0.019 | 0.006 | -0.003
10 | UBA52 (UniProt P62987) | 0.088 | -0.301 | -0.569 | 0.265 | 0.193
11 | VPS16 (UniProt Q9H269) | -0.188 | 0.048 | 0.106 | -0.021 | -0.038
12 | TUBA4A (UniProt P68366) | -0.02 | 0.077 | -0.03 | -0.01 | -0.076
13 | USO1 isoform 2 (UniProt O60763) | -0.007 | 0.012 | 0.028 | 0.012 | 0.048
14 | TRIM4 (UniProt Q9C037) | -0.049 | -0.014 | 0.254 | -0.04 | -0.038
15 | UXT isoform 2 (UniProt Q9UBK9) | 0.046 | 0.063 | 0.065 | -0.005 | -0.077
16 | WDR46 (UniProt O15213) | 0.058 | -0.35 | -0.302 | 0.246 | -0.005
17 | VDAC1 (UniProt P21796) | 0.047 | 0.008 | -0.024 | -0.007 | 0.026
18 | VTA1 (UniProt Q9NP79) | 0.007 | 0.062 | 0.104 | -0.075 | -0.025
19 | USP3 (UniProt Q9Y6I4) | 0 | 0.143 | 0.036 | -0.061 | -0.025
20 | TNFRSF8 (UniProt P28908) | 0.012 | 0.053 | 0.036 | -0.04 | 0.021
21 | WASHC3 (UniProt Q9Y3C0) | 0.015 | -0.022 | 0.045 | -0.001 | 0.028
22 | XRCC6 (UniProt P12956) | -0.04 | 0.044 | 0.114 | -0.022 | -0.003
23 | WASH2P (UniProt Q6VEQ5) | 0.015 | -0.015 | 0.026 | 0.041 | 0.027
24 | WRB (UniProt O00258) | 0.002 | -0.007 | -0.015 | 0.005 | 0.01
